Data on eight compounds can be found in PubChem BioAssay (NCATS).

Records with an inconclusive call do not appear. A number with no mark means an inactive call. The source made the active and inactive calls. The call rests on the fitted dose curve; in most records, active means well fitted inhibition curve with a large enough effect; inconclusive means small, poorly fitted or top-dose-only effect; inactive means flat fitted curve, though single readings scatter.

What all share (experiment): Cytotoxic Profiling of Annotated Libraries Using Quantitative High-Throughput Screening (AID 1296008); further: nearly all actives have a fitted effect of over 60% in size
What all share (details): Five cell lines viability, CellTiter-Glo ATP luminescence, 48-72 h; max response: hits give low values
On the technique in general: Cellular ATP, detected with luciferase, serves as a proxy for viable cell number.

One test has as its system CRL-7250. In outline: (§1)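 Compounds were pin-transferred onto cells and incubated 48 or 72 hr at 37 degree Celsius, 95% humidity. CellTiter-Glo was added, plates sat 10 min at room temperature, then ATP-coupled luminescence was imaged as the viability read-out.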
The test system of another test is HEK293. The method, boiled down:
as §1

A further test has as its system HaCat. In outline:
as §1

In the next test the test system is KB-3-1. In outline: as §1
A further test deals with NIH3T3. The method, boiled down:
as §1
On the % scale 0 is the no-effect control and ±100 the full control effect; potency means the concentration at half of the fitted maximal effect.

Turning to `CC1(c2nc3c(C(N)=O)cccc3[nH]2)CCCN1` (stereo not given), the max response was -7.72% with CRL-7250, -22.9% in the test on HEK293, -9.07% in the test on HaCat and -5.13% with NIH3T3. In addition, the compound was classed as inactive in the test with KB-3-1.
In the case of `O=C(Nc1c(-c2cccs2)nc2ccccn12)c1ccc(Cl)cc1`, the call in the test with CRL-7250, in the test with HaCat and with KB-3-1 was inactive. Besides, the max response in the test on HEK293 is -117%; in the test on NIH3T3 it was -0.375%.
As for `CC1(O)CCCC2(C)C1CCC13CC(CO)C(CCC12)C3` (stereo not given), the max response with CRL-7250 was -2.17%; in the test on HEK293, -21.4%; in the test on HaCat, 2.13%; in the test with NIH3T3 it was -0.27%. For the same compound, the compound was called inactive in the test with KB-3-1.
For the compound `COc1ccc(-c2nc(-c3ccc(-c4cccc(Cl)c4)o3)[nH]c2-c2ccc(OC)cc2)cc1`, in the test on CRL-7250, the outcome was inactive. For the same compound, in the test on HEK293, the Potency was 20600 nM (active). For the same compound, the values for the max response with HaCat, in the test with KB-3-1 and in the test with NIH3T3 were -26.5%, -16.3% and -19.3%, respectively.
In the case of `C=C1CCC2C(C)(C)CCC[C@]2(C)[C@H]1C/C=C(\CO)C(=O)C(=O)O` (stereo not given in full), the max response in the test with CRL-7250 was -8.85%; in the test on HEK293 it was 1.79%; with HaCat, 3.5%; with KB-3-1 it was -9.53%; with NIH3T3, -2.57%.
For `O=C(CSc1nc2c(c(=O)n1-c1ccccc1)SCC2)Nc1ccc(-c2ccccc2)cn1`, the Potency in the test with CRL-7250 was 231 nM (active); with HEK293, 41.1 nM (active); with KB-3-1, 46.1 nM (active); with NIH3T3, 58 nM (active). In addition, the max response in the test on HaCat is -7.15%.
Take `CC12CCC(C(OC3OC(COC4OCC(O)(CO)C4O)C(O)C(O)C3O)C1)C(C)(C)O2` (stereo not given): the max response was 2.4% in the test with CRL-7250; -9.12% in the test on HEK293; -11.8% with HaCat; 1.72% in the test on KB-3-1; 0.27% with NIH3T3.
On to `CC(=O)c1ccc2c(c1)C(O)C(C(C)(C)O)O2` (stereo not given), for which the max response in the test with CRL-7250 was -0.999%; with HEK293, -3.07%; in the test with HaCat, 1.04%; in the test on NIH3T3, -18%. Further, the compound was classed as inactive in the test with KB-3-1.
